Screening data (PubChem)
mcGAS MS inh = mouse cGAS inhibition by mass spec. Q8C6L5. recombinant mouse cGAS, cGAMP by RapidFire MS. inhibition, % at 12.5 µM. 0.18% of 130,000 active. AID 1259397;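 active = inhibition of cGAS enzyme activity at or above 60%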;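 also: enzyme stimulated by 45 bp dsDNA with ATP and GTP substrates; cGAMP share of summed cGAMP plus half ATP and half GTP signals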
Target sequence (Q8C6L5 whole entry, looked up): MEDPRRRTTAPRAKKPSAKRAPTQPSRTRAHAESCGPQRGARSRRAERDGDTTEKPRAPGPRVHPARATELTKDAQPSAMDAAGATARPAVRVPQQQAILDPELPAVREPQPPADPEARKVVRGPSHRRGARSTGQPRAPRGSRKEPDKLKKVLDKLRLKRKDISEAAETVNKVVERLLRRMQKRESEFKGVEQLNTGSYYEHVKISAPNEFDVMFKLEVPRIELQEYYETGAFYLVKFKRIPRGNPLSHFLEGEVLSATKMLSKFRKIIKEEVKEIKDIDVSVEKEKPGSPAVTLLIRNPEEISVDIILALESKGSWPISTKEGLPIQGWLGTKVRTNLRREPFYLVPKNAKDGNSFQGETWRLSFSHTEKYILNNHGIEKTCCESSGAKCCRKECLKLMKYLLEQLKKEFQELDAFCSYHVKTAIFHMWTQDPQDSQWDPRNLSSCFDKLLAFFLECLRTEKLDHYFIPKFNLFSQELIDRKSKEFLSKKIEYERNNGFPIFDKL
Of the large screens only hits and unclear results are named; the others gave an inactive call; ! = a repeat was not active. Only a selection was taken, and hits are over-represented in it overall.

COC(=O)c1c(N2C(=O)C=CC2=O)sc2c1CCCC2	mcGAS MS inh 91.4
COC(=O)c1nc2n(n1)-c1ccccc1S(=O)(=O)N2	mcGAS MS inh 91.3
CC(Cn1cncn1)NCc1csc(-c2cnccn2)n1 (stereo unspecified)	none
Cc1ccccc1CN1C(=O)CON=C1c1ccc(N(C)C)cc1	none
COC(=O)NNc1ncnc2c1nnn2C	none
Cc1ccc(C)c(C(=O)NC(C)c2ccccc2OC(F)F)c1 (stereo unspecified)	none
Cc1nc(-c2cc(C)n(CC(=O)N=c3sccn3C)c2C)cs1	none
N#Cc1c(-c2ccco2)[nH]c(=S)[nH]c1=O	none
CCCOC1CCCN(c2cc(CCN)nc(C)n2)C1 (stereo unspecified)	mcGAS MS inh 97.3
O=C(C1CCC1)N1CCCC(N2CCN(c3ccccc3F)CC2)C1 (stereo unspecified)	none
Cc1cccnc1NC(=O)NC1(c2ccc(F)cc2)CCC1	mcGAS MS inh 78
CCCNC(=O)C1(C)CCN(CCC(=O)c2ccc(Br)cc2)C1 (stereo unspecified)	mcGAS MS inh 64.0
COc1ccc(Cl)cc1CN1C(=O)CON=C1c1ccc(C)cc1	mcGAS MS inh 63.2
CC(/C=N\NC(=O)CSc1nnc(-c2ccccc2)n1-c1ccccc1)=C\c1ccccc1	none
CC(C)(C)c1nnc(Sc2ccc3nnc(C(F)(F)F)n3n2)o1	none
CCNC(=O)C1(C)CCCN(CC(=O)c2ccc(Br)cc2)C1 (stereo unspecified)	none
Cc1ccccc1OC(C)CNC(=O)c1ccc(C(N)=O)cc1 (stereo unspecified)	none
CN1CCCC2(CCN(C(=O)CCCc3nc(-c4ccco4)no3)C2)C1=O (stereo unspecified)	none
CC1=CC(=C(C#N)C#N)CC(C)(C)C1	none
O=C1N=c2ccccc2=C1c1sc(N2CCCCC2)nc1O	mcGAS MS inh 88
NC(=S)N=Nc1ccc(NN=C(N)N)cc1	mcGAS MS inh 79
CCn1c(C)cc(O)c(C(c2ccc(C)cc2)N2CCN(CCO)CC2)c1=O (stereo unspecified)	none
CN(CC1(CO)CCOCC1)C(=O)c1ccc(NC(=O)C2CCC2)cc1	none
NC(=O)CCSc1ncnc2sc3c(c12)CCCC3	none
N#Cc1ccccc1NC(=O)C1=COCCO1	none
Clc1c(-c2nnco2)sc2ccccc12	none
CCOC(=O)c1[nH]nc(-c2ccc(C)cc2)c1C	none
COc1cc(C=C2C(=O)N(C)C(=O)N(C)C2=O)ccc1O	none
COc1ccc(Cl)cc1N1CCNC(C)C1=O (stereo unspecified)	none
Nc1nc2[nH]cc(CCc3ccc(C(=O)N[C@H](CCC(=O)O)C(=O)O)cc3)c2c(=O)[nH]1	none
O=C(c1cnsn1)N1CCc2c([nH]c3ccccc23)C1C1CCCCC1 (stereo unspecified)	none
Cc1nc(CCN)cc(N2CC3C[C@@H]4CC2C[C@H](C3)C4)n1	none
COc1cc(CSc2nnnn2-c2ccccc2)ccc1OC(F)F	none
COc1ccc(CN(C)Cc2nnc(C(C)C)o2)cc1OC(F)F	mcGAS MS inh 81
CCN(CC)C(=O)Cn1cc(C(=O)NCCCN2CCCc3ccccc32)nn1	none
CCOC(=O)c1cc(C(=O)OCC)c2c(C)cc(C)cc(C)c1-2	mcGAS MS inh 87.9
COC(=O)Cc1cc(=O)n(-c2ccc(OC(F)(F)F)cc2)[nH]1	none
CC(C(=O)Nc1ccc(Cl)cn1)N(C)CC(=O)Nc1c(Cl)cccc1Cl (stereo unspecified)	none
COc1ccc(C(C)=O)cc1CN1C(=O)C(C)ON=C1c1ccco1 (stereo unspecified)	none
O=c1[nH]c2c(-c3ccccc3)c(O)cn2c2c1sc1ccccc12	mcGAS MS inh 70
CCOCCOC(=O)C1=C(C)N(C)C(=O)NC1c1cccc([N+](=O)[O-])c1 (stereo unspecified)	none
N#Cc1ccc(/C=C2\SCCc3ccccc3C2=O)cc1	none
Cc1cc(-c2nnc3sc(-c4ccc5ccccc5n4)nn23)n[nH]1	none
O=c1c(O)c(-c2ccccc2)[nH]c2ccccc12	none
COc1cc(CN(C)Cc2oc(CO)cc(=O)c2O)ccc1OC(F)F	none
COc1ccc2[nH]c(-c3nn4c(C(C)C)nnc4s3)cc2c1	none
O=c1c2cnc3ncnn3c2ccn1CCc1c[nH]c2ccc(F)cc12	none
COc1cccc(NC(=O)NNC(=O)c2ccc(=O)n(Cc3ccc(C)cc3)c2)c1	none
CN(Cc1cnc2nc(N)nc(N)c2n1)c1ccc(C(=O)N[C@@H](CCC(=O)O)C(=O)O)cc1	none
CC(=C(C#N)C#N)c1ccc2c(c1)OCO2	none
COc1coc(C(=O)Nc2nc(C)cs2)cc1=O	none
CNc1snc(C)c1C(=O)N(C)Cc1ccc(C(F)(F)F)cc1	none
Cc1nc(CCN)cc(N2CCC(N3CCCC3)CC2)n1	none
CCn1cc(CN(C)C(=O)c2csc(Cc3ccccc3)n2)c(C)n1	none
CC1(C(=O)NC2CCN(Cc3ccccc3)CC2)CCN1Cc1ccc(-n2ccnc2)cc1 (stereo unspecified)	none
COc1coc(C(=O)Nc2nnc(C)s2)cc1=O	mcGAS MS inh 70
CC(C)(C)c1csc(NC2=NCCC2)n1	none
COc1cc(C(=O)N2CCN(C(=O)N3CCCCC3)CC2)cc(Cl)c1OCC(C)C	none
Cn1c(=O)c2[nH]c(/C=N\NC(N)=S)nc2n(C)c1=O	none
Fc1ccccc1-c1n[nH]c(=S)n1C1CCCC1	none
Cc1ccc(C(C2Sc3nc(C)nn3C2=O)N2CC(C)OC(C)C2)cc1 (stereo unspecified)	none
COc1ccc(CNCc2ccccc2Cn2cccn2)c(Cl)c1	mcGAS MS inh 83
O=C(O)c1ccsc1	none
CC(C(=O)Nc1ccccc1)N(C)Cc1ccc(Cl)cc1 (stereo unspecified)	none
O=C(Cn1cnnn1)NCCCc1ccc(Br)cc1F	none
CC(=O)c1cccc(NC(=O)CC2S/C(=N/N=C\c3ccccc3)NC2=O)c1 (stereo unspecified)	none
O=C(COc1ccccc1)Nc1ccccc1N1CCOCC1	none
CCc1nnc(CN2CCc3onc(-c4cccc5ccccc45)c3C2)o1	none
COc1ccc(Cn2cccc(C)c2=O)c(Cl)c1	none
CC(Oc1ccc(Cl)cc1Cl)C(=O)Nc1cnccc1N(C)C (stereo unspecified)	none
CC(=O)N1CCC(CN(C)C(=O)C2CC2c2ccc(Cl)cc2)C1 (stereo unspecified)	none
CCn1c(O)c(C2=c3ccccc3=NC2=O)sc1=S	none
NC(=S)NN=Cc1c[nH]c2ccccc12	none
C=CCOc1ccc(Br)cc1/C=C(\C#N)c1nn(-c2ccccc2)c(N)c1C#N	none
O=C1N=c2ccccc2=C1c1sc(=S)n(-c2ccc(O)cc2)c1O	none
CC(C(=O)Nc1ccc(Cl)cn1)N(C)Cc1ccsc1 (stereo unspecified)	mcGAS MS inh 83
O=C(c1cccs1)N(CCN1CCOCC1)c1nc2c(F)cc(F)cc2s1	none
c1coc(CN=C2NN=C(c3ccc4c(c3)OCCCO4)CS2)c1	none
CCOc1cc(C2=NN(c3ccc(C)cc3)C(=O)CC2)ccc1O	none
CC(=O)N1CCCN(c2ccncc2N)CC1	none
COCCn1cc(NC(=O)N2CCCC(C)C2)c2ccccc21 (stereo unspecified)	none
CC(=O)N1CCC(N2CCN(c3ccncc3F)CC2)CC1	mcGAS MS inh 62.0
CC(C)c1cc(-c2nn3c(C(C)(C)C)nnc3s2)n[nH]1	mcGAS MS inh 75.4
O=C(c1ccc(OC2CCN(Cc3ccc(F)cc3Cl)CC2)cc1)N1CCCC1	none
